Calls of active or inactive are those of the source. The calls were made as follows: active = hit-call score of the fitted dose curve at least 0.9, where 1 is the maximum; inactive = score below 0.9.
assay: Tanguay_ZF_120hpf_DP24: Oregon State University Tanguay Lab 24 Hour Post-fertilization zebrafish Assay for Delayed Development (AID 2284390)
Method: Tanguay_ZF_120hpf is a whole embryo, multiplexed endpoint assay using zebrafish larvae exposed for 120 hours post fertilization on a 96-well plate.Tanguay_ZF_120hpf_DP24 is […] measured or calculated from the Tanguay_ZF_120hpf assay. It is designed to make measurements of zebrafish development as detected with brightfield microscopy of developing zebrafish embryos.Data from the assay component Tanguay_ZF_120hpf_DP24 was analyzed into 1 assay endpoints. This assay endpoint, Tanguay_ZF_120hpf_DP24, was analyzed in the positive analysis fitting direction relative to DMSO as the negative control and baseline of activity. Using a type of morphology reporter, gain-of-signal activity can be used to understand changes in developmentals as they relate to the whole embryo. To generalize the intended target to other relatable targets, this assay endpoint is annotated to the zebrafish development intended target family, where the subfamily is embryonic morphogenesis.
Zebrafish husbandry: Tropical 5D wild-type adult zebrafish were housed in at an approximate density of 1000 per 100 gallon tank at the Sinnhuber Aquatic Research Laboratory, Oregon State University, Corvallis, OR. Each tank was kept at standard laboratory conditions of 28C on a 14-h light/10-h dark photoperiod in fish water consisting of reverse osmosis water supplemented with a commercially available salt (Instant Ocean). Spawning funnels were placed into the tanks the night prior, and embryos were collected and staged. To increase bioavailability, the chorion was enzymatically removed using pronase (63.6mg/ml, >/= 3.5U/mg, Sigma-Aldrich: P5147) at 4 hours post fertilization (hpf) using a custom automated dechorionator.Chemical exposures: Six hpf dechorionated embryos were placed 1 embryo per well in a 96-well plate prefilled with 90 ul of EM using automated embryo placement systems (AEPS). Ten microliters of each row of dilution plate 2 was added to 2 exposure plates. The final DMSO concentration used was 0.64% (vol/vol). Thirty-two embryos were also exposed to 5uM trimethyltin chloride (positive control). Plates were sealed to prevent evaporation and foil covered to reduce light exposure and kept in a 28C incubator. Embryos were statically exposed until 120 hpf. At 24 hpf, embryos were assessed for photomotor response using a custom photomotor response analysis tool (PRAT) and for developmental toxicity endpoints (MO24: mortality at 24 hpf, DP: developmental progression, SM: spontaneous movement, and NC: notochord distortion). At 120 hpf, locomotor activity was measured using Viewpoint Zebralab and assessed for 13 endpoints. Zebrafish acquisition and analysis program (ZAAP), a custom program designed to inventory, acquire, and manage zebrafish data, was used to collect developmental endpoints as either present or absent (i.e., binary responses were recorded). If mortality occurred for an embryo (at either 24 or 120 hpf), the non-mortality endpoints were not measured.

| Structure (SMILES) | outcome |
| --- | --- |
| FC(F)(F)C(F)(F)C(F)(F)C(F)(F)CCI | inactive |
| O=C(O)C(F)(F)C(F)(F)C(F)(F)C(F)(F)C(F)(F)C(F)(F)C(F)(F)C(F)(F)C(F)(F)C(F)(F)C(F)(F)C(F)(F)C(F)(F)F | inactive |
| O=C(O)C(F)(F)C(F)(F)C(F)(F)C(F)(F)F | inactive |
| FC(F)(F)C(F)(F)C(F)(F)N(C(F)(F)C(F)(F)C(F)(F)F)C(F)(F)C(F)(F)C(F)(F)F | inactive |
| O=C(O)C(F)(F)C(F)(F)C(F)F | inactive |
| O=S(=O)(O)C(F)(F)C(F)(F)C(F)(F)C(F)(F)C(F)(F)C(F)(F)C(F)(F)F | inactive |
| O=C(O)C=C(C(F)(F)F)C(F)(F)F | inactive |
| FC1CC(F)(F)C(F)(F)C1(F)F (stereo not given) | inactive |
| FC(F)(F)C(F)(F)CNCC(F)(F)C(F)(F)F | inactive |
| FC(F)(F)C(F)(F)C(F)(F)C(F)(F)C(F)(F)C(F)(F)C(F)(F)C(F)(F)CCS | inactive |
| FC(F)(F)C(F)(F)C(F)(F)C(F)(F)C(F)(F)C(F)(F)CC1CO1 (stereo not given) | inactive |
| OCC(F)(F)C(F)(F)C(F)(F)C(F)(F)C(F)(F)C(F)(F)F | inactive |
| C=CC(F)(F)C(F)(F)C(F)(F)C(F)(F)C(F)(F)C(F)(F)C(F)(F)C(F)(F)F | inactive |
| N=C(N)C(F)(F)C(F)(F)C(F)(F)C(F)(F)C(F)(F)C(F)(F)C(F)(F)F | inactive |
| CC(C)(C)C(=O)CC(=O)C(F)(F)C(F)(F)C(F)(F)F | inactive |
| O=C(CC(=O)C(F)(F)C(F)(F)F)C(F)(F)F | inactive |
| FC(F)(F)C(F)(F)C(F)(F)C(F)(F)C(F)(F)CCI | inactive |
| C=CC(F)(F)C(F)(F)C(F)(F)C(F)(F)C(F)(F)C(F)(F)C(F)(F)C(F)(F)C=C | inactive |
| O=C(O)C(F)(F)C(F)(F)C(F)(F)C(F)(F)C(F)(F)C(F)(F)C(F)(F)C(F)(F)C(F)(F)C(F)F | inactive |
| NC(=O)C(F)(F)C(F)(F)C(F)(F)C(F)(F)F | inactive |

| Structure (SMILES) | outcome |
| --- | --- |
| O=C(O)C(F)(OC(F)(F)C(F)(OC(F)(F)C(F)(OC(F)(F)C(F)(F)C(F)(F)F)C(F)(F)F)C(F)(F)F)C(F)(F)F (stereo not given) | inactive |
| FC(F)(F)C(F)(F)C(F)(F)CI | inactive |
| O=C(O)C(F)(F)C(F)(F)C(F)(F)F | inactive |
| O=S(=O)(OCC(F)F)C(F)(F)F | inactive |
| O=S(=O)(OCCOC(F)(F)F)C(F)(F)F | inactive |
| FC(F)(F)C(F)(F)C(F)(F)C(F)(F)C(F)(F)C(F)(F)C(F)(F)Br | inactive |
| CCCCCCCCC(F)(F)C(F)(F)C(F)(F)C(F)(F)C(F)(F)C(F)(F)F | inactive |
| OCC(F)(F)C(F)(F)C(F)(F)C(F)F | inactive |
| O=C(O)C(F)(F)C(F)(F)C(F)(F)C(F)(F)C(F)(F)C(F)(F)C(F)(F)C(F)(F)Cl | inactive |
| Cc1ccc(S(=O)(=O)OCC(F)(F)C(F)(F)C(F)(F)C(F)(F)C(F)(F)C(F)F)cc1 | inactive |
| OCC(F)(F)C(F)(F)C(F)(F)C(F)(F)C(F)(F)C(F)F | inactive |
| OCCCC(F)(F)C(F)(F)C(F)(F)F | inactive |
| C=C(C)C(=O)OCC(F)(F)C(F)(F)C(F)(F)C(F)(F)C(F)(F)C(F)(F)C(F)(F)F | inactive |
| FC(F)(F)C(F)(F)C(F)(F)C(F)(F)C(F)(F)C(F)(F)C(F)(F)C(F)(F)F | inactive |
| O=C(O)C(F)(F)C(F)(F)OC(F)(F)F | inactive |
| C=CC(=O)OCC(F)(F)C(F)(F)C(F)(F)C(F)(F)C(F)(F)C(F)(F)C(F)(F)F | inactive |
| C=C(C)C(=O)OCC(F)(F)C(F)(F)C(F)(F)F | inactive |
| FC(F)(F)C(F)(F)C(F)(F)C(F)(F)C(F)(F)C(F)(F)C(F)(F)I | inactive |
| O=C(O)C(F)(F)C(F)(F)C(F)(F)C(F)(F)C(F)(F)C(F)(F)C(F)(F)C(F)(F)C(F)(F)C(F)(F)C(F)(F)C(F)(F)F | inactive |
| OCCCC(F)(F)C(F)(F)C(F)(F)C(F)(F)C(F)(F)C(F)(F)C(F)(F)F | inactive |
